Measured values taken from PubChem BioAssay AID624296 (National Center for Advancing Translational Sciences (NCATS), 2012).
About 9,900 (2.8%) of roughly 350,000 compounds were called active. Not shown: some 15% with an inconclusive outcome. This excerpt belongs to a sample that is enriched for actives. Values without a mark were called inactive. The call rests on the fitted dose curve; in most records, active means well fitted activation curve with a large enough effect; inconclusive means small, poorly fitted or top-dose-only effect; inactive means no such curve, though single readings can be large or run the other way.

Assay: A quantitative high throughput screen for small molecules that induce DNA re-replication in MCF 10a normal breast cells. Further: nearly all actives have a fitted effect of over 50% in size. On activity, positive = re-replication: % of control where 0% means no effect.
Conditions: MCF 10A DNA re-replication, Hoechst nuclear intensity, 48 h; series mostly up to 46.1 µM; activity, positive = re-replication: at the top concentration
Potency means the concentration at half of the fitted maximal effect.

| SMILES | activity, positive = re-replication | Potency |
| --- | --- | --- |
| CC(C)CCSc1ncnc2c1oc1nc3c(cc12)COC(C)(C)C3 | – | 5.8 µM (active) |
| COc1ccc(S(=O)(=O)N2CCOCC2)cc1NC(=O)c1ccc(OCC(C)C)c(OC)c1 | -3.94% | – |
| CCOC(=O)N1CCN(C(=O)c2ccc(S(=O)(=O)Nc3cccc(C(F)(F)F)c3)cc2)CC1 | 31.5% | – |
| CCN(c1ccccc1)S(=O)(=O)c1ccc(OCC(=O)N2CCCC2)cc1 | 2.91% | – |
| COc1cccc(N(CC(=O)Nc2cccc(F)c2)S(C)(=O)=O)c1 | 0.363% | – |
| Cc1ccc(CNC(=O)CC(NC(=O)c2ccccc2)c2ccccc2)cc1 (stereo not given) | 1.97% | – |
| C[C@@H](NC(=O)OC(C)(C)C)c1nnc(S(=O)(=O)Cc2ccccc2)o1 | – | 18.4 µM (active) |
| O=S(=O)(c1ccc(SCc2ccccc2)nc1)N1CCCCCC1 | 2.52% | – |
| NC(=O)C1CCN(C(=O)c2cc(S(=O)(=O)N3CCN(c4ccccc4)CC3)ccc2Cl)CC1 | 1.92% | – |
| Cc1ccc(C)c(S(=O)(=O)N2CCN(c3ncnc4sccc34)CC2)c1 | – | 18.4 µM (active) |
| Cc1cc(N2CCCC2)ccc1NC(=O)COc1ccc(Cl)cc1 | -0.481% | – |
| C/C(=N\NC(=O)Cc1ccc(Cl)cc1)c1ccccn1 | -8.75% | – |
| C/C(CC(=O)Nc1ccc(N(C)C)cc1)=N\NC(=O)c1ccccc1F | -3.45% | – |
| Cc1cc(/C=N/NC(=O)c2cccnc2)c(C)n1CC(C)C | -3.64% | – |
| COc1ccccc1N1N=C(c2cccs2)CC1c1ccccc1 (stereo not given) | 16.3% | – |
| CCCN(CC(=O)Nc1ccccc1C)C(=O)c1ccc(OCC(=O)N2CCOCC2)c(OCC)c1 | 0.566% | – |
| COc1ccc(CNC(=O)[C@H](Cc2c[nH]c3ccccc23)NC(C)=O)cc1OC | -1.5% | – |
| Cc1ccc(COC(=O)CN2C(=O)NC3(CCCC3)C2=O)cc1 | 0.31% | – |
| O=C(c1cc2cc(Br)cc(Br)c2oc1=O)N1CCOCC1 | -3.32% | – |
| CC[C@]1(C(=O)OC)[C@H]2C(=O)N(C)C(=O)[C@H]2[C@H]2CN(C)C(=NCc3ccccc3)N21 | -7.09% | – |
| CCOC(=O)c1c(C)[nH]c2c1-c1ccccc1C(=O)C2=O | – | 1.3 µM (active) |
| CCS(=O)(=O)C1=NSC2=NC(=O)/C(=C\c3ccc(OS(=O)(=O)c4ccccc4)cc3)C(=N)N21 | -5.59% | – |
| Cc1ccc(-c2nn(-c3ccccc3)cc2/C=C/C(=O)Nc2cccc(S(N)(=O)=O)c2)cc1 | – | 13 µM (active) |
| Cn1ccc(NC(=O)Nc2ccc(Cl)cc2)n1 | -29.8% | – |
| O=C(CN1C(=O)NC2(CCCCCC2)C1=O)NCc1ccc(F)cc1 | -0.62% | – |

| SMILES | activity, positive = re-replication | Potency |
| --- | --- | --- |
| CC(=O)c1c(C)[nH]c(C(=O)COC(=O)c2cccs2)c1C | 0.382% | – |
| CN(C(=O)CSc1cccc[n+]1[O-])C1CCCCC1 | 5.23% | – |
| COc1ccc(OC)c2c(N)c(C#N)c(C(F)(F)C(F)(F)F)nc12 | 17.3% | – |
| N#Cc1ccc(CN2CCN(CC(=O)Nc3ccccc3C(=O)NC3CC3)CC2)cc1 | -1.12% | – |
| Cc1cccc(C(=O)N[C@H](C(=O)NCc2cccs2)C(C)C)c1 | 1.53% | – |
| COc1ccc(NC(=O)C(=O)NCC(=O)Nc2cccc(C(F)(F)F)c2)cc1 | -3.28% | – |
| Cc1nn(-c2ccccc2)c(Cl)c1C(=O)Nc1ccccc1 | 0.187% | – |
| Cn1c(CNC(=O)c2ccco2)nnc1SCC(=O)N1CCN(c2ccccc2)CC1 | 2.16% | – |
| Cc1nn(Cc2ccccc2)c(C)c1C(=O)NCCN1C(=O)S/C(=C\c2ccc(F)cc2)C1=O | 5.89% | – |
| COc1cccc(CNC(=O)CN2C(=O)NC(Cc3ccccc3)(c3ccccc3)C2=O)c1 (stereo not given) | -0.149% | – |
| COC1=NC2=NCCN2C(OC)=N1 | 0.601% | – |
| CCCC(O)(c1ccccc1)C(c1ccccc1)c1ccccn1 (stereo not given) | -1.11% | – |
| COc1ccc(CCC(=O)N2CCN(S(=O)(=O)c3ccc(OC)cc3)CC2)cc1 | -1.3% | – |
| CN1CCN(c2ccc(NC(=O)c3cc(Cl)c4c(c3)OCCO4)cc2)CC1 | -2.46% | – |
| Cc1c(O)c(C)c2c(c1O)C(=O)C[C@@H](c1ccccc1)O2 | 26.4% | – |
| Nc1ccc2c(c1)C(=Cc1cccnc1)c1ccccc1-2 | 7.21% | – |
| OCc1ccc(OCCCOc2cccc3cccnc23)cc1 | -8.56% | – |
| CN(CC(=O)Nc1ccc(F)c(F)c1F)C(=O)C1CC(=O)N(C2CCCC2)C1 (stereo not given) | -28.2% | – |
| N#Cc1cccc(NC(=O)COC(=O)c2ccccc2C(=O)c2ccc(Cl)c([N+](=O)[O-])c2)c1 | – | 2.91 µM (active) |
| COc1ccccc1N(CC(=O)Nc1c(C)n(C)n(-c2ccccc2)c1=O)S(=O)(=O)c1ccccc1 | -2.95% | – |
| COc1ccccc1CNC(=O)c1ccc(Cl)c(S(=O)(=O)N2CCCC2)c1 | 14.6% | – |
| O=[N+]([O-])c1ccc(N=NNc2ccc([N+](=O)[O-])cc2)cc1 | 4.43% | – |
| Cc1nc(SCc2ccc(F)cc2)c([N+](=O)[O-])[nH]1 | 2.7% | – |
| COc1cc(C=O)c(Br)cc1OCC(=O)NCc1ccccc1 | -2.65% | – |
| COc1ccc(Cn2cc(CN3CCS(=O)(=O)N(Cc4ccc(-c5cccc(Cl)c5)cc4)C(C)C3=O)nn2)cc1 (stereo not given) | 10.9% | – |

| SMILES | activity, positive = re-replication | Potency |
| --- | --- | --- |
| CC(=O)NCCC(=O)Nc1nc(C)c(Cc2ccc3c(c2)OCO3)s1 | 6.4% | – |
| CC(=O)N(C1=C(Cl)C(=O)c2ccccc2C1=O)c1ccc(C(=O)O)cc1 | – | 5.8 µM (active) |
| COc1cc(/C=N/NC(=O)c2ccccc2)ccc1OS(=O)(=O)c1ccccc1 | -5.96% | – |
| O=C(OCc1ccccc1)c1ccc(O)cc1 | 0.461% | – |
| Cn1cc(C2OC(=O)c3ccccc32)c2ccccc21 (stereo not given) | 74.6% | – |
| Cc1cc(OCCCC(=O)Nc2cc(S(=O)(=O)N3CCOCC3)ccc2N2CCOCC2)ccc1Cl | -5.32% | – |
| CCOC(=O)C1=C(C)Nc2sc(C(=O)c3ccc(Br)cc3)c(N)c2C1c1ccc(C(=O)OC)cc1 (stereo not given) | – | 2.91 µM (active) |
| COc1cc(C(=O)N2CCN(S(=O)(=O)c3ccc(C(C)C)cc3)CC2)ccc1OCC(=O)N1CCOCC1 | -2.7% | – |
| CN(Cc1ccc(CNC[C@H]2O[C@@H](n3cnc4c(N)ncnc43)[C@H](O)[C@@H]2O)o1)S(C)(=O)=O | -3.25% | – |
| Cc1c(C(=O)N2CCCc3ccccc32)sc2nc(-c3ccccc3)cn12 | 0.373% | – |
| CSCCNC(=O)c1ccc2nc(Cc3ccccc3F)oc2c1 | 4.94% | – |
| Cc1cccc(C(=O)NCCCN(C)CCCNC(=O)c2cccc(C)c2)c1 | -1.15% | – |
| CCn1c(=O)cc(SCC(=O)NCCC2=CCCCC2)c2ccccc21 | 1.51% | – |
| CN(CC(=O)O)C(=O)c1ccccc1 | 8.42% | – |
| CCOC(=O)/C(C#N)=C/c1ccc(OCC(=O)Nc2ccccc2)c(OC)c1 | 10.1% | – |
| Cc1ccc(S(=O)(=O)N2CCN(C(=O)Cn3c(=O)cnc4ccccc43)CC2)c(C)c1 | -0.758% | – |
| CCc1nc(C)cn1S(=O)(=O)c1cc(OC)c(C)cc1C | 1.93% | – |
| O=C(N/N=C/c1ccc(O)c2ccccc12)c1cccnc1 | 18.5% | – |
| CCCn1c(CCNc2nc(-c3ccc(OC)cc3)cs2)nc2ccccc21 | 24.8% | – |
| CCOc1cc(C2C(C(=O)OC)=CN(C3CCCC3)C=C2C(=O)OC)cc(Br)c1O | 25.1% | – |
| O=C(NCc1ccc2c(c1)OCO2)c1cc([N+](=O)[O-])ccc1N1CCOCC1 | – | 5.8 µM (active) |
| CC(=O)Nc1ccc(N2CCOCC2)c(C(=O)Nc2cccc(C)c2)c1 | 0.446% | – |
| O=C(N[C@@H](Cc1ccccc1)C(=O)OCc1ccccc1)c1nc[nH]c1C(=O)NC1CCNCC1 | 0.257% | – |
| CSc1ccc(/C=N\NC(=O)COc2ccc(Cl)cc2Br)cc1 | – | 13 µM (active) |
| CCCC(=O)NC(=S)Nc1ccc(CN2CCOCC2)cc1 | – | 0.651 µM (active) |

| SMILES | activity, positive = re-replication | Potency |
| --- | --- | --- |
| Cc1cc(S(=O)(=O)c2cc3ccc(O)c(C)c3oc2=O)ccc1F | – | 10.3 µM (active) |
| O=C(COC(=O)c1cc[n+]([O-])cc1)Nc1ccc(Cl)c(C(F)(F)F)c1 | 23.8% | – |
| COc1ccc(C(=O)NN(C)c2nc(-c3ccccc3)cc(C)c2S(C)(=O)=O)cc1 | 13.4% | – |
| CCOc1ccc(C(=O)NC2CCN(C(=O)Nc3ccccc3OC)CC2)cc1 | 0.507% | – |
| Cc1cccc(NC(=S)N2CCC(c3nc4ccccc4s3)CC2)c1 | -2.25% | – |
| O=C(Nc1cc(S(=O)(=O)N2CCOCC2)ccc1N1CCOCC1)c1c(F)cccc1Cl | 5.34% | – |
| CC(C)(C)Cc1nnc(NC(=O)c2cc(-c3ccccc3)nc3ccccc23)s1 | 19.2% | – |
| CCOc1ccccc1NC(=S)C(=C([O-])c1ccc2c(c1)OCCO2)[n+]1ccc(CC)cc1 | – | 2.59 µM (active) |
| O=C1NC[C@@H](c2ccccc2)OC(=O)[C@H](Cc2ccc(F)cc2)CC/C=C/C[C@H]1CC(=O)N(CCO)Cc1ccccc1 | – | 18.4 µM (active) |
| O=S(=O)(NCC1CCCO1)c1ccc2ccccc2c1 (stereo not given) | – | 2.91 µM (active) |
| C=C1CCC(N(O)c2cc(C)on2)C(=C)CCC2C1CC2(C)C (stereo not given) | 12.3% | – |
| COc1ccc(NS(=O)(=O)c2cc(NC(=O)c3ccc(S(=O)(=O)N(C)C)cc3)ccc2N2CCOCC2)cc1 | 1.21% | – |
| NC(=O)c1ncn([C@@H]2O[C@H](CNCc3cnc(N4CCOCC4)s3)[C@@H](O)[C@H]2O)n1 | 4.83% | – |
| COc1ccc(Cl)cc1C=CC=NNC(=O)c1ccncc1 | 0.633% | – |
| O=C(Nc1ccc(Br)cn1)c1ccc([N+](=O)[O-])o1 | – | 4.11 µM (active) |
| CCOC(=O)C1CCCN(C(=O)CSc2nnc3nc(C)cc(C)n23)C1 (stereo not given) | -3.48% | – |
| CCN(CC)c1ccc(/C=N/NC(=O)CNC(=O)c2cccnc2)cc1 | 2.8% | – |
| COc1ccc(/C=N/NC(=O)c2ccccc2)cc1OS(=O)(=O)c1ccccc1 | – | 20.6 µM (active) |
| CCC1=NN2C(=N)/C(=C/c3cc(C)n(-c4ccccc4)c3C)C(=O)N=C2S1 | 11.7% | – |
| CCOC(=O)/C(=C\c1ccc([N+](=O)[O-])cc1)C(=O)c1cc(C(C)=O)c(Nc2ccccc2)s1 | – | 1.46 µM (active) |
| CC1CCCCC1NC(=O)Cn1c(=O)cnc2ccccc21 (stereo not given) | -2.91% | – |
| COc1ccccc1C1=CC(=O)C[C@H](c2ccc(F)cc2)C1 | -0.998% | – |
| CN(C(=O)c1cccc(NC(=O)Cc2ccc(NC(=O)C3CCN(C(=O)C4CCCCC4)CC3)cc2)c1)C1CCC1 | -2.91% | – |
| Cc1ccc(OCCNC(=O)CN2C(=O)NC3(CCCC3)C2=O)cc1 | 11.1% | – |
| O=C(Nc1cccc(F)c1)c1cc(-c2ccco2)nc2ccccc12 | 6.3% | – |
